Reference: PubChem BioAssay AID463190 (Sanford-Burnham Center for Chemical Genomics, 2010)
Several values for one entry are separate records, joined by “and”; a condition that tells them apart may be missing. Equal values may be shown once. Screen size: about 330,000 compounds; about 7,300 (2.2%) were called active.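 The calls were made as follows: active = inhibition of at least 40%; inactive = the rest.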 What follows is part of a selection rich in actives, with near analogues and random picks from the rest.

Assay: growth inhibition of tim10-1 ts yeast – luminescence, uHTS, primary screen (AID 463190);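 also: mutant grown at 25 °C; 0% = DMSO wells with yeast and 100% = wells holding no yeast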
Conditions: S. cerevisiae tim10-1 ts strain growth, BacTiter-Glo, 24 h; at 20 µM; active compounds read high

| Compound | inhibition |
| --- | --- |
| CSc1ccccc1NC(=O)COC(=O)CCCOc1ccc(C)cc1 | 7.06% (inactive) |
| O=C(Nc1ccc(Cl)c(Cl)c1)c1ccccc1NC(=O)C1CC=CCC1C(=O)O (centres undefined) | 14.6% (inactive) |
| CCN(CCn1cccn1)Cc1cn[nH]c1-c1ccc(OC)cc1F | 6.84% (inactive) |
| CCN1/C(=C\c2ccc3ccccc3[n+]2CC)Sc2cc(C)ccc21 | 65.2% (active) |
| Cc1cc(C(=O)OCC(=O)Nc2ccc(F)c(F)c2)c(C)o1 | -15.7% (inactive) |
| CCOC(=O)c1c(C)oc2ccc(OCC(=O)N(CC)CC)cc12 | 14.2% (inactive) |
| Clc1ccc(Nc2nc(-c3cccs3)cs2)nc1 | 45.1% (active) |
| O=C(Nc1ccc(Br)cn1)c1ccc([N+](=O)[O-])o1 | 66.6% (active) |
| Cc1ccc(S(=O)(=O)N2CCN(C(=O)CSc3cc(C)ccc3C)CC2)c(C)c1 | 23.1% (inactive) |
| COc1ccc(S(=O)(=O)NCc2cccnc2)cc1NC(=O)c1ccc(C)cc1 | 8.35% (inactive) |
| Clc1cccc(-c2nc(NCC3CCCO3)c3ccccc3n2)c1 (centres undefined) | 17.9% (inactive) |
| O=C(O)COc1ccc(-c2nccc(-c3cccs3)n2)cc1 | 10.2% (inactive) |
| CCCc1cc(=O)[nH]c(SCC(=O)Nc2sc3c(c2C#N)CCCC3)n1 | 6.17% (inactive) |
| COc1ccc(-n2c(SCC(=O)NCc3ccco3)nnc2-c2c[nH]c3ccccc23)cc1 | 7.58% (inactive) |
| COc1ccccc1N1CCN(C(=O)c2cc3c(-c4ccc(Cl)cc4)nn(C)c3s2)CC1 | 15.4% (inactive) |
| Cc1ccc2c(c1)C1CN(C)CCC1N2S(=O)(=O)c1ccc(Oc2ccc([N+](=O)[O-])cc2)cc1 (centres undefined) | 43.1% (active) |
| COc1cc(C=NNC(=O)c2cccnc2)ccc1OC(=O)c1ccccc1F | 4.11% (inactive) |
| CCN(C(=O)Cc1c(C(=O)O)n(CC)c2ccccc12)c1ccccc1C | 19.7% (inactive) |
| O=C(Nc1ccccc1F)c1ccc(S(=O)(=O)N2CCCCCC2)cc1 | 18.9% (inactive) |
| Cc1cc(C)cc(NC(=O)c2cccc(NC(=O)C3C4CC5OC(=O)C3C5C4)c2)c1 (centres undefined) | 4.38% (inactive) |
| Cc1cc(C(=O)NNC(=S)Nc2ccccc2C)cs1 | 24% (inactive) |
| O=c1[nH]cnc2c1c(-c1ccccc1)cn2-c1ccc(F)cc1 | 34.1% (inactive) |
| CC(c1ccco1)N(C(=O)Nc1ccccc1)C1CCCCC1 (centres undefined) | 48.1% (active) |
| CCCc1cc(=O)[nH]c(SCc2cc(=O)oc3c(C)c(C)ccc23)n1 | 10.3% (inactive) |

| Compound | inhibition |
| --- | --- |
| CC1CCc2sc3nc(N4CCN(CCO)CC4)n4ncnc4c3c2C1 (centres undefined) | 40.6% (active) |
| O=C(c1ccccc1)N1CCC(CC2CC(c3ccc(Cl)cc3)=NO2)(C(=O)NCC2CCCCC2)CC1 (centres undefined) | 41.2% (active) |
| CC(=NCc1ccco1)c1c(C(F)(F)F)[nH]n(-c2nc3ccccc3s2)c1=O | 75.2% (active) |
| NC(=O)c1ccc(CN2CCC(Cc3ccccc3)CC2)cc1 | -11.2% (inactive) |
| O=S(=O)(O)CCN1CCOCC1 | 6.54% (inactive) |
| COc1ccc(NC(=O)C2COc3ccccc3O2)cc1 (centres undefined) | 21.5% (inactive) |
| C=CCNc1nc(N)c(C(=C(C#N)C#N)c2ccccc2)s1 | 32% (inactive) |
| Cn1cccc1/C=N/NC(=O)CNc1cccc2ccccc12 | 13.6% (inactive) |
| O=C1c2cccc3c([N+](=O)[O-])ccc(c23)C(=O)N1CC1CCCO1 (centres undefined) | 71.2% (active) |
| O=C1COc2ccc(C(=O)COC(=O)c3cccnc3Cl)cc2N1 | -6.62% (inactive) |
| COc1ccccc1C(=O)NCC(=O)OCC(=O)NNC(=O)c1ccc(Br)cc1 | -10.1% (inactive) |
| CC1CCCN(C(=O)c2ccc3c(c2)C(=O)N(CCC2=CCCCC2)C3=O)C1 (centres undefined) | 24.8% (inactive) |
| COc1ccc(Nc2cc(=O)n(-c3ccccc3)c3c2c(=O)n(C)c(=O)n3C)cc1 | 14.6% (inactive) |
| COc1ccc(C2(CNC(=O)C(c3ccccc3)c3ccccc3)CCOCC2)cc1OC | 15.2% (inactive) |
| O=C(NCc1ccc2c(c1)OCO2)c1c(-c2ccsc2)sc2ccccc12 | 5.6% (inactive) |
| CCN(CC)C(=O)c1sc2nc(-c3ccccc3)ccc2c1N | 21% (inactive) |
| CC(OC(=O)c1ccc(S(=O)(=O)N2CCOCC2)cc1)c1ccccc1 (centres undefined) | 23.8% (inactive) |
| CC(C)(CCl)C(=O)Nc1ccc(Sc2ccc(F)cc2)cc1 | 53.5% (active) |
| COc1cc(N2C(=O)CSC2=S)cc(OC)c1OC | -10% (inactive) |
| O=C(Cc1c(F)cccc1Cl)Nc1ncc([N+](=O)[O-])s1 | 32.8% (inactive) |
| Nc1nc2n(n1)C(c1ccco1)CC(c1ccc(Cl)c(Cl)c1)N2 (centres undefined) | 20.9% (inactive) |
| COc1ccc(C(=O)Nc2cc(C)c(NC(=O)c3ccccc3OC)cn2)cc1 | -34.5% (inactive) |
| COc1ccc(Cl)cc1NC(=O)[C@@H]1CCCN1C(=O)c1cccs1 | 33.9% (inactive) |
| CCC(=O)N1CCc2cc(S(=O)(=O)NC(C(=O)N3CCc4ccccc4C3)C(C)C)ccc21 (centres undefined) | 40.2% (active) |

| Compound | inhibition |
| --- | --- |
| CC(C)(C)OC(=O)C[C@@H]1C/C=C\C[C@@H](CC(=O)N[C@H](CO)Cc2ccccc2)C(=O)NCCOC1=O | -5.51% (inactive) |
| COc1ccccc1C1CCN(c2ccc([N+](=O)[O-])cn2)CC1 | 14.4% (inactive) |
| Clc1ccccc1CSc1nnc(-c2ccco2)c(-c2ccco2)n1 | 41.7% (active) |
| O=C(CN1C(=O)c2ccccc2S1(=O)=O)NC1CCCCC1 | 7.88% (inactive) |
| COC(=O)c1c(C)[nH]c(C(=O)/C=C/c2ccc(Cl)cc2)c1C | 5.77% (inactive) |
| O=S(=O)(c1ccc(F)cc1)N1CCN(C(=S)NC2CCCC2)CC1 | 16% (inactive) |
| COc1ccc(NC(C)=O)cc1NC(=O)CN1CCN(C2c3ccccc3-c3ccccc32)CC1 | 41.6% (active) |
| CNC(=O)c1csc(Cc2c(Cl)sc3ccc(Cl)cc23)n1 | 41.4% (active) |
| CCOc1ccc(NS(=O)(=O)c2cc(C)c(C)cc2C)cc1 | 1.28% (inactive) |
| C[n+]1ccc(/C=C/c2c[nH]c3ccccc23)cc1 | 10.5% (inactive) |
| Cc1ccccc1CN1CCC(C(=O)Nc2ccc(Oc3cccnc3)cc2)CC1 | 8.05% (inactive) |
| Nc1c(C(=O)O)cnn1-c1ccccc1 | 2.2% (inactive) |
| O=C(NCc1ccco1)c1cccn2c(=O)c3c4c(sc3nc12)CCCC4 | 41.6% (active) |
| CCOC(=O)c1ccc(N2C(=O)CC(N3CCC(C(=O)OCC)CC3)C2=O)cc1 (centres undefined) | 43.8% (active) |
| CC(C)(C)c1ccc(C(=O)NCc2ccco2)cc1 | 15.4% (inactive) |
| CC12CN(NC(=O)c3ccc(Cl)cc3)C3(C#N)CC1CCC23C (centres undefined) | 36.5% (inactive) |
| CN(C)c1ccc(C(CNC(=O)c2ccc(F)cc2)c2c[nH]c3ccccc23)cc1 (centres undefined) | 37.2% (inactive) |
| OC1CN=C2Sc3ccccc3N2C1 (centres undefined) | 10.5% (inactive) |
| Cc1ccc(N/C(N)=N/c2nc(C(F)(F)F)cc(C(F)(F)F)n2)cc1 | 14.4% (inactive) |
| O=C(O)Cc1csc(-c2cccc(Oc3ccccc3)c2)n1 | 7.9% (inactive) and -6.65% (inactive) |
| CCc1ccc(C(CNc2nc(C(F)(F)F)nc3ccccc23)N(C)C)cc1 (centres undefined) | 29.3% (inactive) |
| CC1=NN(C(N)=S)C(=O)C1N=Nc1cc(Cl)ccc1Cl (centres undefined) | 38.6% (inactive) |
| Cc1cccc(Nc2ccccc2C(=O)NCc2ccco2)c1C | 29.9% (inactive) |
| CCOC(=O)C1=C(c2ccccc2)NC(=O)NC1c1cc(OCC)c(O)c([N+](=O)[O-])c1 (centres undefined) | -5.37% (inactive) |

| Compound | inhibition |
| --- | --- |
| O=C(/C=C/c1cccs1)NCc1cccnc1 | 8.39% (inactive) |
| CN(CC(=O)Nc1ccc(F)cc1)C(=O)c1ccc(-c2ccc(Cl)cc2)o1 | 21.8% (inactive) |
| Cc1ccc(NC(=S)N/N=C2/CCCc3c(C)cc(C)cc32)cc1 | 9.99% (inactive) |
| O=C(Nc1ccon1)c1nc[nH]c1C(=O)NCc1ccccc1 | 7.98% (inactive) |
| CCn1nccc1C(=O)Nc1ccc(Cl)c(Cl)c1 | 44% (active) |
| N/C(=N\OC(=O)CCCC(=O)O)c1ncc(C(F)(F)F)cc1Cl | 1.66% (inactive) |
| CCCCCC1CCC(c2nnc(SCC(C)=O)o2)CC1 (centres undefined) | 42.3% (active) |
| O=C(CCN1C(=O)c2ccncc2C1=O)Nc1cc(F)ccc1F | 7.78% (inactive) |
| Cc1cccc(C(=O)N2CCC(c3nc4ccccc4s3)CC2)c1 | 20.6% (inactive) |
| COc1ccc(NC(=O)CCCNC(=O)Cn2cnc3sc4c(c3c2=O)CCCC4)cc1OC | -24.1% (inactive) |
| COc1ccc(Cc2nnc(NC(=O)c3cc(OC)c(OC)c(OC)c3)s2)cc1OC | 8.1% (inactive) |
| COc1ccc2oc(-c3cccc(NC(=O)CSc4ccc(Cl)cc4)c3)nc2c1 | 21.6% (inactive) |
| COc1ccc(OCC(=O)Nc2ccc(NC(=O)c3ccco3)c(C)c2)cc1 | -11.8% (inactive) |
| Cc1[nH]n(C(N)=S)c(=O)c1N=Nc1ccc(Cl)cc1Cl | 47.4% (active) |
| Cc1cc(-c2nnc(CCC(=O)NC(c3ccccc3)c3ccccc3)o2)no1 | -7.23% (inactive) |
| COc1cc(CN2CCC(n3nccc3NC(=O)CCCc3ccccc3)CC2)ccc1O | 25.4% (inactive) |
| Cc1ccccc1-c1ccc(Nc2ccc(C(=O)N3CCOCC3)cc2)nn1 | 3.37% (inactive) |
| Cc1nc(/N=C(\N)NC(=O)NC2CCCCC2)nc2ccccc12 | -11.5% (inactive) |
| CCOc1ccc(C2C(C#N)=C(N)N(N(C)C)C3=C2C(=O)CCC3)cc1 (centres undefined) | 12.1% (inactive) |
| N#Cc1c(-c2ccccc2)nc(SCc2ccc([N+](=O)[O-])cc2)[nH]c1=O | 16.7% (inactive) |
| CCOP(=O)(OCC)C(Nc1cccc(C)c1)c1ccc(F)cc1 (centres undefined) | 20.8% (inactive) |
| Cc1ccc2c(c1)C1CN(C)CCC1N2C(=S)Nc1ccc(OC(F)F)cc1 (centres undefined) | 3.44% (inactive) |
